Source: PubChem
Hsp70 activator: transcriptional activators of Hsp70 | HeLa Hsp70 promoter luciferase reporter, luminescence; scaled: vehicle 0, proteasome-inhibitor control 100% | activation, % at 10 µM | 0.04% of 200,000 active | AID 1203;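 active = activation above the mean across all tested compounds plus 3 SD, cutoff set per campaign, cut at about 5.5% in these data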;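 also: 100% = MG132 at 30 µM as the positive control and 0% = DMSO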
S1P4 agonist: agonists of human S1P4 receptor. 0.35% of 220,000 active. activation, % at 4.98 µM. S1P4-expressing cell line, agonist reporter assay. O95977; in the data active = activation above about 11%;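 also: 0% = DMSO vehicle and 100% = reference agonist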
Target sequence (O95977 whole entry, looked up): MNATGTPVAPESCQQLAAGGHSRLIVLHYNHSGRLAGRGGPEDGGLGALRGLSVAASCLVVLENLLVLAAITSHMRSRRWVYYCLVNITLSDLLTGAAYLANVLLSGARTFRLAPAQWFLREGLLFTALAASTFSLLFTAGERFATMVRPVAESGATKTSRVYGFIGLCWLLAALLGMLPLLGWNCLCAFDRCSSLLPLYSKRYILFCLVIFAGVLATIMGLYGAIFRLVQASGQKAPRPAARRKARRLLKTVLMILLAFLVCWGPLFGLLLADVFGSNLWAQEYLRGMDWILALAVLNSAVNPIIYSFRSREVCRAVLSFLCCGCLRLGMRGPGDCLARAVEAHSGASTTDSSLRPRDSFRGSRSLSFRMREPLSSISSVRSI
S1P3 antag: antagonists of human S1P3 receptor. CHO S1P3 NFAT-BLA reporter, FRET fluorescence, antagonist mode. Q99500. AID 485. 0.27% of 170,000 active. inhibition, % at 4.98 µM;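 active = inhibition above the plate cutoff, the mean inhibition of test wells on that plate plus 3 SD, cut at about 28% in these data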;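 also: cells challenged with S1P at its EC80 of 0.8 µM; blue over green emission ratio from cleaved BLA substrate after 4 h stimulation; 0% = S1P-stimulated wells and 100% = unstimulated DMSO-only wells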
HSF1 inhib: HSF1 inhibition; NIH3T3-HGL HSE-luciferase, MG132-induced, luminescence 8 h; hits give low values; activity change, negative = inhibition, % at 7.5 µM (by protocol); 0.77% of 300,000 active; AID 2098;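 active = more than half of replicate wells show activity change below -50%, luminescence cut by over half; inconclusive = some wells, but at most half, below -50%; inactive = no replicate well below -50%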;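 also: luciferase reports HSF-1 transcriptional activity via heat shock element; 0% = median of DMSO wells and -100% = zero luminescence signal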
S1P4 antag: blocks the human S1P4 receptor | S1P4-expressing cells, antagonist mode, reporter read-out | inhibition, % at 4.98 µM | 0.26% of 220,000 active | AID 1510; in the data active = inhibition above about 29%;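 also: 0% = wells stimulated with agonist and 100% = vehicle wells without agonist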
HSF1 activator: increases HSF-1 driven luciferase reporter signal | 1.7% of 300,000 active | activation, % at 9 µM | NIH3T3-HGL HSF-1 luciferase reporter, MG132, 8 h; 100% = twice DMSO control signal;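 active = mean replicate activation of at least 50% with a set share of replicates each reaching 50%; inconclusive = only one of those two conditions met; inactive = mean below 50% and too few replicates reaching it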;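 also: 0% = median of the neutral control wells and 100% = twice that signal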
Starred values were filed as active, the others as inactive; ? = inconclusive; · = no result given. Sampled rows, rich in hits. Any-hit rate of the full collection: about 2.9%.

SMILES	Hsp70 activator	S1P4 agonist	S1P3 antag	HSF1 inhib	S1P4 antag	HSF1 activator
O=C1/C(=C/Nc2cccc([N+](=O)[O-])c2)CCc2ccccc21	0.2	0.1	4.2	36.7	-3.7	73.4*
Cc1cccc(NC(=O)c2cc3ccccc3oc2=O)c1	·	·	·	20.3	·	30.4
O=C(COC(=O)c1n[nH]c2ccccc12)NC(=O)NC1CCCCC1	0.0	1.2	-10.1	24.2	-10.6	52.3*
COc1ccc(C2C=C(C)Nc3nc4ccccc4n32)cc1 (stereo unspecified)	0.0	0.7	-9.6	34.3	10.9	?
COC(=O)Nc1nnc(/C=C/c2ccc(OC)cc2)s1	-0.3	-0.7	-16.1	10.0	-3.9	40.3
C[C@H](NC(=O)[C@@H]1CSC2c3ccccc3C(=O)N21)C(=O)NCCc1ccccc1 (stereo partly specified)	·	·	·	28.7	·	70.2*
CC(C)OC(=O)Nc1ccc(Oc2c(F)c(F)c(F)c(F)c2F)cc1	0.0	-0.2	2.5	-3.8	-15.4	-12.2
Cn1c(CS(=O)Cc2c(Cl)cccc2Cl)nnc1SCc1ccc(Cl)cc1 (stereo unspecified)	-0.2	-0.5	·	26.3	-5.2	61.3*
COc1ccc(-c2nnc3n2N=C(C)CS3)cc1	0.0	-1.0	·	-6.1	14.8	-13.4
O=C(/C=C/c1cccc([N+](=O)[O-])c1)c1ccc([N+](=O)[O-])o1	·	·	·	32.4	·	54.0*
Clc1cc(Br)ccc1OCCOCCOc1cccc2cccnc12	-0.5	0.0	·	0.1	9.7	17.8
COc1ccccc1N1CCN(C(=O)C2CCC(CNS(=O)(=O)c3ccc(NC(C)=O)cc3)CC2)CC1 (stereo unspecified)	·	·	·	-4.3	·	3.7
COc1ccccc1N(/N=C1\Sc2ccccc2C1=O)C(C)=O	·	1.1	-2.0	-67.8*	3.1	-67.6
CC(C)CCNC(=O)c1ccc2c(SCC(=O)O)c3c(nc2c1)CCCC3	0.8	2.5	-2.5	16.6	-1.5	61.9*
Cc1nn(C(C)C(=O)NC2CCCCC2)c(=O)c2nn(-c3ccccc3)c(C)c12 (stereo unspecified)	·	·	·	-1.7	·	-3.7
O=C(CN(CC1CCCO1)C(=O)CNS(=O)(=O)c1ccc(F)cc1)NC1CCCC1 (stereo unspecified)	·	·	·	21.0	·	62.5*
CCn1c(=O)c2cc(C(=O)N3CCOCC3)sc2c2ccccc21	0.4	0.1	-29.6	-6.8	-5.4	-19.6
O=C(/C(Cl)=C/Nc1ccc(Br)cn1)C(F)(F)F	0.2	0.4	-17.2	-3.9	-21.8	-7.7
Cc1ccc(NC(=O)c2cccs2)cc1NC(=O)c1cccc(F)c1	·	·	·	5.6	·	57.5*
COc1ccccc1OCc1nc2ccccc2[nH]1	0.5	-2.9	12.3	30.3	-7.6	58.2*
Cc1ccc(Nc2cc(C)nc(-c3ccccc3)n2)cc1	·	·	·	20.4	·	52.4*
CCn1c(SCC(=O)Nc2nccs2)nnc1-c1ccccn1	·	·	·	0.6	·	29.0
Nc1ncnc2oc(-c3ccco3)c(-c3ccco3)c12	-0.3	0.5	-34.7	-53.1*	3.8	-63.4
O=C(CN1C(=O)S/C(=C\C=C\c2ccccc2)C1=O)Nc1ccccc1C(=O)O	·	-0.9	0.5	-0.2	-3.3	15.3
COc1ccc(NC(=O)CN(C)S(=O)(=O)c2ccc3c(c2)CCC(=O)N3)c(OC)c1	-0.3	0.0	·	-86.3*	-3.9	-89.8
SMILES	Hsp70 activator	S1P4 agonist	S1P3 antag	HSF1 inhib	S1P4 antag	HSF1 activator
COc1cccc(CC(=O)Nc2nc(-c3ccc(F)c(F)c3)cs2)c1	·	·	·	2.5	·	3.2
COc1cc(/C=N/NC(=O)c2cccs2)ccc1O	·	0.9	7.2	9.2	-4.1	41.0
CCOC(=O)c1ccc(-n2cncn2)nc1	-0.4	-2.6	·	1.5	-6.0	3.9
Nn1c(=O)c2ccccc2n2c(SCc3ccccc3)nnc12	-0.3	-1.2	2.9	-68.3*	-22.3	-76.5
COc1ccc2cc(C(=O)N3CCCC(Nc4ccc(F)cc4)C3)n(C)c2c1 (stereo unspecified)	·	·	·	-1.4	·	14.0
CC(C)(C)OC(=O)N/N=C/c1ccc(Br)cc1	0.1	-0.1	3.7	18.0	0.7	52.8*
O=C1C(Nc2ccccc2)=C/C(=N/S(=O)(=O)c2cccs2)c2ccccc21	-0.3	1.4	-16.1	-94.3*	-27.0	-95.1
COc1cc2c(cc1OC)CN(Cc1cc(=O)oc3c(C)c(C)ccc13)CC2	-0.3	1.2	5.9	12.6	-14.5	58.0*
O=c1c2c3c(sc2[nH]c(=S)n1Cc1ccco1)CCC3	·	0.9	-7.2	75.3	4.7	93.5*
Cc1cc(C(=O)CSc2nnc(-c3ccccc3)n2C)c(C)n1C	-0.2	-0.5	5.8	-3.5	-11.9	0.6
CN(C)c1ccc(-c2n[nH]c(=S)n2-c2ccccc2)cc1	0.0	0.9	-20.8	-7.4	1.0	-9.9
CC(C)CCc1c(O)nc(SCC(=O)N2CCCCCC2)[nH]c1=O	·	·	·	-74.0*	·	-78.5
CCCN(CCC)CCCNC(=O)CS(=O)Cc1nc(-c2ccc(OC)c(OC)c2)oc1C (stereo unspecified)	0.0	0.6	9.7	22.6	-7.2	54.6*
C=CCNC(=S)NNC(=O)c1cc(C)nc2ccccc12	-0.4	0.6	3.9	-1.3	-3.8	7.7
CCc1ccc2c(c1)C1(C(=O)N2)N2CCCC2C(C(=O)c2ccc3ccccc3c2)C12C(=O)Nc1ccccc12 (stereo unspecified)	0.1	2.2	-10.6	39.5	-10.3	65.3*
COc1ccccc1-c1nn2c(-c3ccco3)nnc2s1	0.6	-1.0	·	44.4	-6.4	61.8*
O=C(C#Cc1ccccc1)c1ccc([N+](=O)[O-])cc1	-0.3	1.3	·	50.9	0.3	60.6*
N#Cc1c2c(c(Nc3ccc(O)cc3)n3c1nc1ccccc13)CCC2	-0.5	-2.4	1.1	29.8	20.1	66.0*
Cc1ccc(C(=O)Cn2c(C(=O)/C=C/c3ccccc3)nc3ccccc32)cc1	-0.2	-2.1	·	166.0	9.2	185.7*
Cn1c(-c2ccccc2)cnc1SCc1nc2ccccc2c(=O)[nH]1	0.2	-2.6	-3.4	67.0	-18.8	104.3*
CCCn1c(N)c(C(=O)COc2ccc(Br)cc2F)c(=O)n(C)c1=O	-0.2	1.7	3.0	-0.9	-33.0	-2.2
CCN(CCCNS(=O)(=O)c1ccc2c(c1)CCN2C(C)=O)c1cccc(C)c1	-0.4	0.1	-17.3	44.1	-15.4	68.6*
COc1ccc(-c2nnc(-c3ccc(Br)o3)o2)cc1OC	-0.2	0.5	22.0	5.0	-13.7	18.5
CCCN(CCC)C(=O)CSc1nc2ccsc2c(=O)n1NC(=O)c1ccccc1	0.1	0.6	·	-57.4*	-0.3	-62.6
Clc1ccc(OCCn2c(-c3ccco3)nc3ccccc32)cc1	0.2	0.4	·	79.5	0.3	136.9*
NC(=Nc1nc(-c2ccccn2)cc2ccccc12)c1ccccn1	·	·	·	57.5*	·	57.5*
CCCNC(=O)C1CC(c2ccccc2C(F)(F)F)=NO1 (stereo unspecified)	·	·	·	-0.4	·	6.2
